# Reference: ChEMBL document CHEMBL3988442, “University of Dundee, Small-Polar-MMV Screening Library” (2021)
# For some of these results: Results with a measured potency or affinity are listed apart.
# Assays:
# Design in all cases: scale not given: direction of the effect not stated beside the values
# [1] = target: Protein translocase subunit SecA (Escherichia coli (strain K12)) (UniProt P10408); assay: Assay to Identify E. coli SecA ATPase Inhibitors; format: functional; conditions: 30 µM
# [2] = target: T1, Ubiquitin-activating enzyme e1, putative (Leishmania donovani (strain BPK282A1)) (UniProt E9BSI1); assay: Leishmania donovani Ubiquitin Activating Enzyme (LdE1); format: functional; conditions: 30 µM
# T1 sequence (whole entry): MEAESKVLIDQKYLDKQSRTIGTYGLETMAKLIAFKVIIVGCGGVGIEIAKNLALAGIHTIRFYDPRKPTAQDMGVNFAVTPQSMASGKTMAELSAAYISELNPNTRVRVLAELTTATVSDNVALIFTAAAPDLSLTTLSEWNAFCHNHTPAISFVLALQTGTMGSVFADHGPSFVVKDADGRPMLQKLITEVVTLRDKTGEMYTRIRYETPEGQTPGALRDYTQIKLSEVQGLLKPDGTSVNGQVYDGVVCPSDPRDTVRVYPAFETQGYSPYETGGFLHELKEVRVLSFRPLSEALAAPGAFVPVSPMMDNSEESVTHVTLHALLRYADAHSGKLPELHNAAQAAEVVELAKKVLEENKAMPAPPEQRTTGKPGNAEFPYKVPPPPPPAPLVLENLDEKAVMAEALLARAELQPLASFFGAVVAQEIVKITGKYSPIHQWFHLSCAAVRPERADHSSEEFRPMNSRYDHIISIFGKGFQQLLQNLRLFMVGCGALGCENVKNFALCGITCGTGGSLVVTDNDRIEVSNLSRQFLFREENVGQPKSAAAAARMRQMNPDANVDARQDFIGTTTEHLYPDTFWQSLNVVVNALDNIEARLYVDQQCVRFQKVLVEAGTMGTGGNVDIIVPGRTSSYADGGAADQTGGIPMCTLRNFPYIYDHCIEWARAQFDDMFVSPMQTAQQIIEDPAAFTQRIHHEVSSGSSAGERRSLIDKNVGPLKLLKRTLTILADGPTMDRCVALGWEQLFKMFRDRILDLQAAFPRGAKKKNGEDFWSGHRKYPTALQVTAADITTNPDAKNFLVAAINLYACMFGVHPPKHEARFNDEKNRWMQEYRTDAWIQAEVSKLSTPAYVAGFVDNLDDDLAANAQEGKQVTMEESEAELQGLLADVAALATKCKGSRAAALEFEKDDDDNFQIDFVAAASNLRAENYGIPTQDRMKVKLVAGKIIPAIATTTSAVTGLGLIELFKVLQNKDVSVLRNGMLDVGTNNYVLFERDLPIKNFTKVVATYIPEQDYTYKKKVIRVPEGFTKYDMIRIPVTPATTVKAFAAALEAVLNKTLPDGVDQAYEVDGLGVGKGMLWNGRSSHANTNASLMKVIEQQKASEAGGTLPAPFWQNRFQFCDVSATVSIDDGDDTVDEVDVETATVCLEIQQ
# [3] = target: T2, Aspartate--tRNA(Asp/Asn) ligase (Mycobacterium tuberculosis (strain ATCC 25618 / H37Rv)) (UniProt P9WFW3); assay: Assay for Asp RNA synthetase-1 from Mycobacterium tuberculosis; format: functional; conditions: 30 µM; note: in the data most compounds retested in dose-response had high values
# T2 sequence (whole entry): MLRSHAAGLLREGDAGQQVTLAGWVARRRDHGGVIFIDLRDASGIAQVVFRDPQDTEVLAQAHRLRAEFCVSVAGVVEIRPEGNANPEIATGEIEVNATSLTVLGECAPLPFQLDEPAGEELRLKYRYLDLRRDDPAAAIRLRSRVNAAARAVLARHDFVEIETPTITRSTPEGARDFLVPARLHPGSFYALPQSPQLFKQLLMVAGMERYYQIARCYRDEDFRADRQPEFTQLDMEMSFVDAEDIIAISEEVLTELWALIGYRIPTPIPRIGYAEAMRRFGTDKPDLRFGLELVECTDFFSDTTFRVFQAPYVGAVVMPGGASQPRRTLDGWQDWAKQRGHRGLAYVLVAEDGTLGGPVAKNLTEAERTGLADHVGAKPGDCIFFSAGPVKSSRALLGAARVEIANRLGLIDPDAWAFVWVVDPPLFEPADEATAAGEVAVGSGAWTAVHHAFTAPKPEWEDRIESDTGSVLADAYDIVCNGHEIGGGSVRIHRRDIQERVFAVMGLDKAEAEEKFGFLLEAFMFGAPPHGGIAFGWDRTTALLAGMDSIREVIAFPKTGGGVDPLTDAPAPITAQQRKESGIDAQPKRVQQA
# [4] = target: Sialic acid-binding Ig-like lectin 9 (Homo sapiens) (UniProt Q9Y336); assay: Hs-Siglec9 ALPHAscreen SOP 20170721; conditions: 10 µM
# [5] = test system: Trypanosoma cruzi; assay: Trypanosoma cruzi phosphomannomutase and mannose-1-phosphate guanylyltransferase assay; format: functional; conditions: 10 µM
# [6] = target: T3, Arginase-2, mitochondrial (Homo sapiens) (UniProt P78540); assay: in vitro enzyme assay to detect the production of urea directly proportional to the activity of Arginase II; format: functional; conditions: 33.3 µM; note: in the data most compounds retested in dose-response had high values
# T3 sequence (whole entry): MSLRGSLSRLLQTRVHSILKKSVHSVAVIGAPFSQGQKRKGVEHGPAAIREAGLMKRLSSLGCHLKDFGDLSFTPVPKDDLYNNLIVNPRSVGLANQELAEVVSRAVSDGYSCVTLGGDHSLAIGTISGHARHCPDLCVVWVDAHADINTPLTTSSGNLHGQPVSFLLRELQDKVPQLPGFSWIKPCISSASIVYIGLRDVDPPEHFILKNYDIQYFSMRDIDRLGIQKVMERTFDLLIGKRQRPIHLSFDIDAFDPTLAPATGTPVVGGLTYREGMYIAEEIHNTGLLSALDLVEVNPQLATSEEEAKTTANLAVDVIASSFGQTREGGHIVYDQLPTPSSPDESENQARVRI
# [7] = target: T4, Proteasome subunit beta (Trypanosoma cruzi) (UniProt O96673); assay: Trypanosoma cruzi proteasome chymotrypsin-like activity (TcProtChymo) assay.; note: in the data most compounds retested in dose-response had high values; format: functional; conditions: 9.37 µM
# T4 sequence (whole entry): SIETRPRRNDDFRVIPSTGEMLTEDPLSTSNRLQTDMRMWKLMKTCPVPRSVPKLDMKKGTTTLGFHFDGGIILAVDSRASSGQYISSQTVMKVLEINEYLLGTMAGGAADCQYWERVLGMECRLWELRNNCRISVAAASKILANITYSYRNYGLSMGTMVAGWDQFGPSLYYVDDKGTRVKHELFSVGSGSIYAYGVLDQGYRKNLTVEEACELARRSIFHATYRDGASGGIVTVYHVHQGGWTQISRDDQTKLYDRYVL
# [8] = species on record: Homo sapiens; assay: To identify inhibition of the IFN signalling (Jak-Stat) pathway via expression of an eGFP reporter gene under the control of an IFN-stimulated response element (ISRE) containing MxA promoter.; format: functional; conditions: 30 µM
# [9] = target: Shiga toxin 2 (Escherichia coli O157:H7) (UniProt P09385+P09386); assay: E. coli 0.157:H7 Shiga Toxin SOP - stx2 screening assay; format: functional; conditions: 30 µM
# [10] = target: T5, Tyrosyl-tRNA synthetase, putative (Trypanosoma cruzi (strain CL Brener)) (UniProt Q4DSP6); assay: Trypanosoma cruzi tyrosyl tRNA synthetase (TcYRS) _High Tyrosine SOP; format: functional; conditions: 30 µM; note: in the data most compounds retested in dose-response had high values
# T5 sequence (whole entry): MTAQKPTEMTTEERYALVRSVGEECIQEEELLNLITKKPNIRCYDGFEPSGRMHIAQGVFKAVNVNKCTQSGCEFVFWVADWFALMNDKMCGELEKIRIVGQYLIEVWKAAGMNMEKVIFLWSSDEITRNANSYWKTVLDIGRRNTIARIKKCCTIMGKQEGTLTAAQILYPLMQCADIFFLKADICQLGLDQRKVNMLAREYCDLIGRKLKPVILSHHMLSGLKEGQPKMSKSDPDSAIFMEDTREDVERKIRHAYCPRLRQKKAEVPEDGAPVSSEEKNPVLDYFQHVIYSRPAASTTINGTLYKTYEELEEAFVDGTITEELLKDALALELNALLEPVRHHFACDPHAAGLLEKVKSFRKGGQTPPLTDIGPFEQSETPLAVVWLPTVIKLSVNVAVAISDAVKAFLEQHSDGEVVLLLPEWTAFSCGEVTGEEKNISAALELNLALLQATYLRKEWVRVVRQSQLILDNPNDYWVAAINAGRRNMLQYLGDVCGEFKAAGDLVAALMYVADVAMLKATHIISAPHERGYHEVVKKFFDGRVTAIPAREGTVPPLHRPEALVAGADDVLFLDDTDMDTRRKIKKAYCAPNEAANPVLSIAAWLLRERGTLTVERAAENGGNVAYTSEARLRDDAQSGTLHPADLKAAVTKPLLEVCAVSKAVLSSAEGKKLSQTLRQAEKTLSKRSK
# [11] = target: T5, Tyrosyl-tRNA synthetase, putative (Trypanosoma cruzi (strain CL Brener)); assay: Trypanosoma cruzi tyrosyl tRNA synthetase (TcYRS) SOP; format: functional; conditions: 30 µM
# [12] = target: Chromo domain-containing protein 1 (Saccharomyces cerevisiae (strain ATCC 204508 / S288c) (Baker's yeast)) (UniProt P32657); assay: ScCHD-1 Enzyme Inhibition Assay; format: functional; conditions: 30 µM; note: in the data most compounds retested in dose-response had high values
# [13] = target: AMP-activated protein kinase, AMPK (Homo sapiens) (UniProt P54646+O43741+P54619+Q9UGJ0+Q9Y478+Q13131+Q9UGI9); assay: AMP-dependent Kinase enzyme assay. An in vitro enzyme assay that detects ADP turnover that is directly proportional to AMPK activity. This uses naive AMPK that is activated during the assay with MK-8722; format: functional; conditions: 30 µM
# Chain of Chromo domain-containing protein 1 (Saccharomyces cerevisiae (strain ATCC 204508 / S288c) (Baker's yeast)) (P32657 whole entry, the tested form may be a part): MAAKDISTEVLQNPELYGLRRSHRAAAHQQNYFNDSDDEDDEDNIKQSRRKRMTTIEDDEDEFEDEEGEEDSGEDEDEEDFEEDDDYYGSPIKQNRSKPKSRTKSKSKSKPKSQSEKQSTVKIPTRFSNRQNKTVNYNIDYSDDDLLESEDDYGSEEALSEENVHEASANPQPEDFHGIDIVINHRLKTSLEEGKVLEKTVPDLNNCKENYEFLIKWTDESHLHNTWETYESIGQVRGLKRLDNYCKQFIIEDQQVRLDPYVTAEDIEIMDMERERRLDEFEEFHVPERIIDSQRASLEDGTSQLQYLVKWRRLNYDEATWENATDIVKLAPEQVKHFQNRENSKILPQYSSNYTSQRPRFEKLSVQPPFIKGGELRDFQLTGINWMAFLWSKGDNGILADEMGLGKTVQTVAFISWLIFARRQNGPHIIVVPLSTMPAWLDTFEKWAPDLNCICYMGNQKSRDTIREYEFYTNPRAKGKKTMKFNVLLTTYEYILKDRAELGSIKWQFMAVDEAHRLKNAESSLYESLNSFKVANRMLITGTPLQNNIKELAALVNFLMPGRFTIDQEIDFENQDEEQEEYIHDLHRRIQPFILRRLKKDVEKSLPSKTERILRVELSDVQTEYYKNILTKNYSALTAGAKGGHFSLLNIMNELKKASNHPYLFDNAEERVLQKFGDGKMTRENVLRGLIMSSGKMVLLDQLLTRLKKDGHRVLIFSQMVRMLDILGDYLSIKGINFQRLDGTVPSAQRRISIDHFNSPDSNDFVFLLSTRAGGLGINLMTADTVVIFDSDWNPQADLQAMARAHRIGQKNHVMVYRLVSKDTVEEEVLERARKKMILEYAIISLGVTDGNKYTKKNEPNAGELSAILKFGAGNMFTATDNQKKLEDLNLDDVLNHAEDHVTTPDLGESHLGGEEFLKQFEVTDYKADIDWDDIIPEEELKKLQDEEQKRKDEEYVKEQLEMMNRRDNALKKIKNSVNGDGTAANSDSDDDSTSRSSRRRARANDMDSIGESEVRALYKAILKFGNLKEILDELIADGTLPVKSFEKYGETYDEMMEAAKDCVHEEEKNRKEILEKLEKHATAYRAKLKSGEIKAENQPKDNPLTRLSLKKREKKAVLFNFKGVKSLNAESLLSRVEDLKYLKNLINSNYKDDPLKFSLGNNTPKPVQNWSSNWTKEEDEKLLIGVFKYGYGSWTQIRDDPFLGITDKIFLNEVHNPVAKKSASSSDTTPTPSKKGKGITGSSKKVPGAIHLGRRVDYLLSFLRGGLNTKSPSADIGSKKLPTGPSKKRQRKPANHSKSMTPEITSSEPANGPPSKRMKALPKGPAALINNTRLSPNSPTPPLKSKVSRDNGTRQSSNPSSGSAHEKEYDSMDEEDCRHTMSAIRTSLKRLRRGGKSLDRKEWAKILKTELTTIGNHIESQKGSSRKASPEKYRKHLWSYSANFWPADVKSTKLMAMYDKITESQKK
# Chain of Protein translocase subunit SecA (Escherichia coli (strain K12)) (P10408 whole entry): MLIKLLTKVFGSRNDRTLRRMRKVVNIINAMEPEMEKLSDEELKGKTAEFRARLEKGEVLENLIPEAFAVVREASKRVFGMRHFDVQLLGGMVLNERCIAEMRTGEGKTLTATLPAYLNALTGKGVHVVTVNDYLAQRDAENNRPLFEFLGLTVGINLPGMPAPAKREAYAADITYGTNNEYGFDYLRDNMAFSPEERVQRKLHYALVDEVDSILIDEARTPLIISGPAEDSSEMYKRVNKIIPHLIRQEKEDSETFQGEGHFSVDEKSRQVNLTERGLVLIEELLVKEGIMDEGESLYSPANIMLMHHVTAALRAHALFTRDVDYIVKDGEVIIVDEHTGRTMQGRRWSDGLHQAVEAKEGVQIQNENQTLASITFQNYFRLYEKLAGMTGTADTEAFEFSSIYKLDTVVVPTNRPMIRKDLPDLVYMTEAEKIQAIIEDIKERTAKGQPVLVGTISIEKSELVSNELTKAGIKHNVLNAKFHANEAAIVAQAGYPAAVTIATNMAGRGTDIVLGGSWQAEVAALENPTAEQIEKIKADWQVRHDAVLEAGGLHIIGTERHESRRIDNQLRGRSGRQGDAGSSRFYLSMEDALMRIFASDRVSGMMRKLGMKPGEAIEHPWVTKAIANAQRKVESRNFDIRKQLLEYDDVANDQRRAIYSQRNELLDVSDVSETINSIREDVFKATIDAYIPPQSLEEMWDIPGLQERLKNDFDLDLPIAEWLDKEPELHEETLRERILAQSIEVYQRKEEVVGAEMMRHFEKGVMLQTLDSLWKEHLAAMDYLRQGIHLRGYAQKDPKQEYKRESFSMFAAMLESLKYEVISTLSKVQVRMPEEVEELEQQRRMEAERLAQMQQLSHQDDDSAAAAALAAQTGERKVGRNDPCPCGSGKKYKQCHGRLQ
# Chain of Sialic acid-binding Ig-like lectin 9 (Homo sapiens) (Q9Y336 whole entry): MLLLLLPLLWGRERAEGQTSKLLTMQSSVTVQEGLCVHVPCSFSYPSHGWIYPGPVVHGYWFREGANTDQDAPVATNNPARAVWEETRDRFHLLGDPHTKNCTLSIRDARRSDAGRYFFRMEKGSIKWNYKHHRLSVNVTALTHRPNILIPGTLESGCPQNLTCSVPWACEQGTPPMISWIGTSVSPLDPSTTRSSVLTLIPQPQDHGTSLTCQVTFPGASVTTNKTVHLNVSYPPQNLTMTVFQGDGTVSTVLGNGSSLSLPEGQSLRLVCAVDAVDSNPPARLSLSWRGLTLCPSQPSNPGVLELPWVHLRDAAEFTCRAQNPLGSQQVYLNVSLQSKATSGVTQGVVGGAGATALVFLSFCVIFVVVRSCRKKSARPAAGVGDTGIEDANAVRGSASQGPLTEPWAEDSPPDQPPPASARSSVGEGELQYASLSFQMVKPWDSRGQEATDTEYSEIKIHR
SMILES,Percent Effect [1] [%],Percent Effect [2] [%],Percent Effect [3] [%],Percent Effect [4] [%],Percent Effect [5] [%],Percent Effect [6] [%],Percent Effect [7] [%],Percent Effect [8] [%],Percent Effect [9] [%],Percent Effect [10] [%],Percent Effect [11] [%],Percent Effect [12] [%],Percent Effect [13] [%]
CC(=O)N1CCN(Cc2ccccn2)CC2(CC(=O)N(C)C2)C1 (stereo not given),-0.0517,-29.9,-4.78,4,0.938,-1.37,3.35,-20.2,2.99,6.76,7.5,-1.54,–
O=C(Cc1ccc(O)c(Cl)c1)N1CCN(CC2CC2)[C@@H]2CS(=O)(=O)C[C@@H]21,-7.75,-1.39,4.65,15.8,-1.46,0,7.54,-5.81,-19.1,-2.1,-2.56,-1.95,-2.21
O=C(NCC(F)(F)F)C1=NOC2(CCCNC2)C1 (stereo not given),-8.38,3.9,1.78,4,-3.21,-4.86,4.15,-6.57,13.8,4.74,2.56,-0.335,–
c1cnc(N2CCC3(CCN(CC4CCOC4)C3)CC2)nc1 (stereo not given),-3.76,6.49,8.74,-2.65,-2.63,0.405,10.2,0.479,-3.12,2.63,7.69,-4.21,–
c1ccc(CN2CCC3(CC2)CCN(Cc2cccs2)C3)nc1,-3.68,11.7,1.23,-8.25,-1.31,-0.457,6.61,-11.1,-13.1,8.7,-12.5,-12,–
CCCN1C(=O)CC2(CCCNC2)C1=O (stereo not given),-4.19,11.7,3.28,-2.44,-1.13,-0.913,3.86,-15.1,2.28,1.93,7.5,-2.73,–
Cc1nc(CN2CCO[C@H]3[C@@H](OCc4ccccn4)CC[C@@H]32)cs1,-6.18,9.09,3.07,-6.32,-3.6,-2.43,10.2,4.6,-1.17,4.74,7.69,-4.92,–
